Source: PubChem BioAssay
NadD inh: blocks S. aureus nicotinate mononucleotide adenylyltransferase; purified NadD enzyme, colorimetric absorbance read-out; inhibition, % at 20 µM; hit rate 0.78% among 360,000; in the data active means inhibition above about 26%
esBAF inh: blocks esBAF chromatin remodeling in mouse ES cells. Bmi1-luciferase knock-in reporter, 24 h; 100% = twice the neutral-well signal. reporter increase, % at 12.5 µM. hit rate 2% among 350,000. AID 602393; in the data active means activation above about 40%;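 further: 0% = median of the plate's neutral control wells and 100% = double that signal; a rise in the Bmi1 reporter signal indicates esBAF inhibition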
Vif inh: blocks HIV Vif function. hit rate 0.35% among 340,000. HEK293T cells, Vif self-association by quenched fluorescence, imaging, 24 h. inhibition, % at 7.49 µM. AID 602346; in the data active means inhibition above about 50%, passing the limit was not always enough
GRIN3A LBD mod: NR3A (human) ligand-binding domain modulation; NR3A LBD differential scanning fluorimetry, Tm shift; 0% = protein alone, 100% = glycine-bound protein; Tm shift relative to glycine control, % at 25 µM; hit rate 2.5% among 340,000;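 active means melting temperature shift of at least 10% of the positive control shift, at one fixed dose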
SMARCA2 act: increases SMARCA2 function in MMTV reporter cells; AID 652017; hit rate 1% among 370,000; MG213 cells, MMTV-luciferase reporter, dexamethasone, overnight; activation, % at 9.1 µM; in the data active means activation above about 7.8%;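 further: 0% = vehicle wells and 100% = reference activator wells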
SKN-1 block: blocks SKN-1 activity in C. elegans; C. elegans VP596 Pgst-4::GFP/RFP ratio, acrylamide-induced, 24 h; inhibition, % at 21.8 µM; hit rate 0.49% among 360,000;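 active means interference check ratio from 0.5 to 1.5 plus GFP to RFP signal ratio inhibition reaching or exceeding a fixed threshold, cut at about 30% in these data, passing the limit was not always enough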
* marks the source's active call; other numbers are inactive results; nt = no result given. Sampled rows, rich in hits. Any-hit rate of the full collection: about 5.2%.

SMILES	NadD inh	esBAF inh	Vif inh	GRIN3A LBD mod	SMARCA2 act	SKN-1 block
C[C@H](NC(=O)c1[nH]cnc1C(=O)Nc1cccc(Cl)c1)c1ccccc1	1	-10	-5	6	2	12
Cc1ccc(NC(=O)/C=C/c2ccco2)nc1	2	nt	51*	2	4	8
COc1cc(/C=C(\C#N)C(=O)NCC2CCCO2)ccc1OCCC(C)C (centres undefined)	-2	nt	-16	-1	-3	10
O=C(C[C@@H]1C=C[C@@H](NC(=O)C2CC2)[C@H](CO)O1)NCc1ccccc1Cl	nt	-5	nt	nt	nt	nt
C[C@@H](NC(=O)C[C@@H]1C=C[C@@H](NC(=O)Cc2ccccn2)[C@H](CO)O1)c1ccccc1	nt	-4	nt	nt	nt	nt
COc1ccc(C(=O)Nc2ccc(S(=O)(=O)Nc3cnc4ccccc4n3)cc2)cc1	-7	0	-12	-1	-1	-7
O=C(Oc1cncc(Cl)c1)c1ccco1	-6	nt	14	-1	-2	39*
O=C(C[C@@H]1CC[C@@H]2[C@H](COC[C@@H](O)CN2Cc2cccc(F)c2)O1)NCc1cccc(F)c1	nt	1	nt	nt	nt	nt
CCNC(=O)[C@@H]1[C@@H](CO)[C@@H]2Cn3c(ccc(C4=CCCCC4)c3=O)[C@@H]2N1Cc1ccccc1	nt	-3	nt	nt	nt	nt
C[C@H](CO)N1C[C@H](C)[C@@H](CN(C)Cc2ccc(C(F)(F)F)cc2)Oc2ccc(NC(=O)c3ccncc3)cc2CC1=O	nt	0	nt	nt	nt	nt
Cc1ccc(OCCn2nc3ccccc3n2)c(C)c1	-7	55*	-10	2	4	-6
N#CC(C#N)=C(Nc1ccc(F)cc1)SCc1cccc(Br)c1	-6	nt	0	25*	-10	-2
c1ccc(N2CC3COc4ccccc4C3=N2)cc1 (centres undefined)	-1	nt	3	17*	3	21
Brc1ccc(OCCOCCOc2cccc3cccnc23)cc1	1	7	4	2	-1	14
O=C(COc1ccccc1Cl)Nc1ccc(NC(=O)c2ccco2)cc1	-2	8	2	15*	-1	0
Cc1ccc(NC(=O)Nc2sc(=S)n(C)c2C)cc1	11	nt	0	12*	nt	3
O=C(C[C@H]1CC[C@@H]2[C@H](COC[C@H](O)CN2C(=O)Nc2ccccc2)O1)NCCc1ccncc1	nt	9	nt	nt	nt	nt
CO[C@H]1CN(C)C(=O)c2cc(NC(=O)C3CC3)ccc2OC[C@@H](C)N(C(=O)C2CCCCC2)C[C@H]1C	nt	8	nt	nt	nt	nt
O=C1CCNc2cc3ccccc3cc21	31*	-1	0	-1	nt	16
CC(=O)c1ccc(Nc2nc(C(N)C3CCCCC3)cs2)cc1 (centres undefined)	2	1	7	nt	-6	-7
CCCCC(CC)CO (centres undefined)	1	-2	-5	0	0	-10
O=C(CSc1ccsc1[N+](=O)[O-])Nc1cc(F)ccc1F	1	nt	nt	9	2	0
FC(F)(F)c1cc(-c2ccco2)nc(NCc2cccs2)n1	24	2	10	-5	3	8
CCOc1ccc(-c2cc(C(=O)NC3CCCCC3)[nH]n2)c(C)c1	-1	57*	-17	nt	3	9
Cc1noc(C)c1NC(=O)N(C)C[C@H]1OCCCC[C@@H](C)Oc2ccc(NC(=O)C3CCCCC3)cc2C(=O)N([C@H](C)CO)C[C@@H]1C	nt	0	nt	nt	nt	nt
SMILES	NadD inh	esBAF inh	Vif inh	GRIN3A LBD mod	SMARCA2 act	SKN-1 block
COC(=O)c1[nH]c(C)c(/C(O)=C2\C(=O)C(=O)N(CCCN3CCOCC3)C2c2ccccn2)c1C (centres undefined)	14	-5	0	1	2	38*
Nc1nc(CSC(=S)N2CCOCC2)nc(Nc2ccc(F)cc2)n1	-5	66*	-13	-3	2	-4
C[C@H](CO)N1C[C@H](C)[C@@H](CN(C)S(=O)(=O)c2ccc(F)cc2)Oc2ccc(NC(=O)Nc3ccccc3)cc2CC1=O	nt	23	nt	nt	nt	nt
Cc1ccc(-c2noc(/C=C/c3ccccc3)n2)cc1	-3	46*	0	3	3	7
C[C@@H]1CN([C@H](C)CO)C(=O)Cc2cc(NS(=O)(=O)c3ccc(F)cc3)ccc2O[C@H]1CN(C)C(=O)Nc1ccc2c(c1)OCO2	nt	-3	nt	nt	nt	nt
C/C(=N\NC(=O)c1cccc(F)c1)c1ccc(NC(=O)Cc2ccccc2)cc1	-7	nt	-3	-5	2	5
O=C(Nc1cnccn1)Nc1ccccc1Cl	-2	7	51*	-2	1	16
O=C(Nc1ccc(Cl)c(Cl)c1)OCc1cccnc1	-7	53*	-20	-4	-5	7
CCc1ccc(-c2ccc(C(=O)O)cc2)nc1	-3	46*	9	-2	7.8*	-7
CN(C)c1ccc(Cc2cc3c(O)ccc(O)c3cc(Cc3ccc(N(C)C)cc3)c2=O)cc1	68*	nt	13	-30	-5	16
O=c1c2ccccc2nc(/C=C/c2ccc(O)cc2)n1CCc1ccccc1	5	2	-2	20*	-2	10
CC(=O)Nc1ccc(S(=O)(=O)Nc2nccc(/C=C/c3ccc(Cl)cc3)n2)cc1	7	nt	11	12*	-3	7
COc1ccc(C=NNc2nc3ccccc3s2)cc1	-1	-55	-1	33*	-1	2
COc1cccc(-c2ccc3c(c2)[C@@H]2[C@@H](CCN2C(=O)c2cnccn2)[C@@H](CO)N3)c1	nt	13	nt	nt	nt	nt
Cc1cccc2cc(CN(C(=S)NCC(C)C)C3CCCC3)c(=O)[nH]c12	-3	nt	-12	13*	0	9
CN(C)C(=O)[C@@H]1[C@@H](CO)[C@@H]2Cn3c(ccc(C4=CCCCC4)c3=O)[C@@H]2N1Cc1ccc2c(c1)OCO2	nt	2	nt	nt	nt	nt
Nc1ccc2cc3[nH]c4cc(N)ccc4c3nc2c1	54*	-81	nt	-4	-3	-193
CO[C@H]1CN(C)C(=O)c2ccc(NS(C)(=O)=O)cc2OC[C@@H](C)N(C(=O)C2CCOCC2)C[C@@H]1C	nt	0	nt	nt	nt	nt
Cc1cc(-c2ccccc2)nc(N/N=C/c2ccc(O)cc2O)n1	5	15	-3	11*	0	9
CC(C)C(OC(=O)C1=Cc2ccccc2OC1)C(=O)NC1CCCC1 (centres undefined)	-8	nt	1	-1	-2	36*
O=C(O)c1ccc(N2C(=O)/C(=C/c3ccc(-c4ccc([N+](=O)[O-])cc4)o3)C=C2c2ccccc2)cc1	56*	nt	6	7	nt	18
COCCCn1c(SCC(=O)NC(C)C)nnc1-c1ccccc1	1	-6	5	4	-3	36*
Cc1ccc(C)c(NC(=O)CCc2c(C)nn(-c3ccc(N4CCCCC4)nn3)c2C)c1	-1	4	-6	2	0	18
c1csc(Cn2nnnc2CN2CCN(c3nc4ccccc4s3)CC2)c1	7	7	-12	1	-8	36*
Cc1ccc2c(c1)COc1c3ccc(C(=O)N[C@@H](CO)C(C)C)cc3nn1-2	3	73*	-14	-3	4	-3
